Shn3 inh set2 = reduction of Shn3 3'UTR firefly luciferase signal, primary screen, Schnurri-3 inhibitor project, cell-based, Clone20 osteoblasts, set 2 | Clone20 osteoblast Shn3 3'UTR firefly luciferase, 24 h | inhibition, % at 12.5 µM | hit rate 0.52% among 360,000 | AID 588674, 2011;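 active = mean inhibition of at least 75% with every replicate also reaching 75%; inconclusive = mean inhibition at least 75% but some replicate below; inactive = mean inhibition below 75%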;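 also: 0% = median of neutral control wells and 100% = pilot-screen positive control compound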
LMP1 NFkB inh = EBV LMP1-driven NF-kappaB luciferase reporter inhibitors, primary screen, cell-based, luminescence, single point | LMP1-induced NF-kappaB luciferase reporter cells | inhibition, % at 12.5 µM | hit rate 0.69% among 350,000 | AID 504558, 2011; in the data active = inhibition above about 41%; inconclusive = no clear call, values can overlap the other calls;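 also: 0% = neutral control wells and 100% = reference inhibitor control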
TROY NFkB inh = inhibitors of TROY-driven NF-kB signaling, primary screen, Q293 LMP1-TROYcd cells, NF-kB luciferase, uHTS. hit rate 0.98% among 360,000. inhibition, % at 10 µM. Q293 LMP1-TROYcd NF-kB luciferase reporter, 4 h. AID 1347056, 2019;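 active = compounds whose plate-normalised and pattern-corrected inhibition of the luciferase reporter signal at the single screening dose is 50% or more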
TRPM1 prom inh = inhibitors of MITF-dependent TRPM1 promoter reporter, primary screen, cell-based, SK-MEL-5, single point, luciferase; hit rate 0.83% among 330,000; SK-MEL-5 TRPM1 promoter luciferase, 24 h; inhibition, % at 12.5 µM;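 active = mean inhibition across replicates of 60% or more, whatever share of single replicates reaches that level; inconclusive = some that reach 60%, reason not given; inactive = mean inhibition across replicates below 60%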
TWEAK-Fn14 inh = inhibitors of TWEAK-Fn14 signaling, primary screen, luciferase reporter cells, uHTS; TWEAK-stimulated Fn14 reporter cells, luciferase luminescence, 8 h; inhibition, % at 10 µM; hit rate 2% among 360,000; in the data active = inhibition above about 50%
Peg3 prom inh = Peg3 promoter-driven luciferase inhibitors, primary screen, cell-based, HeLa, luciferase luminescence; inhibition, % at 20 µM; AID 588405, 2011; HeLa PEG-Prom luciferase reporter, overnight; hit rate 1.7% among 360,000;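 active = inhibition of at least 50% at 20 µM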
Numbers without * were called inactive. A selection: hits, their analogues and other compounds. The true share with any hit is near 4.1%.

For Cc1cccnc1C(c1ccc(F)cc1)N(C)C(=O)C1CCN(CCOc2ccc(Cl)cc2Cl)CC1 (stereo not drawn) the results were Shn3 inh set2 2.9, TROY NFkB inh -2.2, TWEAK-Fn14 inh -14.9 and Peg3 prom inh 98.0*.
For S=C(Nc1ccccc1)N1CCN(C2CCCCC2)CC1 the results were Shn3 inh set2 12.1, LMP1 NFkB inh -6.5, TROY NFkB inh 60.1*, TRPM1 prom inh 1.7, TWEAK-Fn14 inh 31.5 and Peg3 prom inh -3.3.
COc1cc(C2C(C#N)=C(N)OC3=C2C(=O)CC(C)(C)C3)cc2c1OCO2 (stereo not drawn) was read as Shn3 inh set2 17.9, LMP1 NFkB inh -6.0, TROY NFkB inh -17.9, TRPM1 prom inh 2.5, TWEAK-Fn14 inh 5.6 and Peg3 prom inh 9.2.
For O=C(c1cccs1)N1CCCC1 the results were Shn3 inh set2 -7.1, LMP1 NFkB inh -2.4, TROY NFkB inh -4.5, TRPM1 prom inh 2.8, TWEAK-Fn14 inh 0.3 and Peg3 prom inh 17.7.
COc1cccc(-n2nnnc2S(C)(=O)=O)c1 was read as Shn3 inh set2 96.5*, LMP1 NFkB inh 89.5*, TROY NFkB inh 29.1, TRPM1 prom inh 78.4*, TWEAK-Fn14 inh 16.4 and Peg3 prom inh 103.2*.
Screening COc1ccc(OC)c2nc3c(C(=O)NCCN(C)C)cccc3nc12 returned Shn3 inh set2 41.3, LMP1 NFkB inh -2.2, TROY NFkB inh -1.7, TRPM1 prom inh 72.9*, TWEAK-Fn14 inh -23.0 and Peg3 prom inh 89.6*.
Screening COc1ccccc1OCCSc1nc2ccccc2n1CC(=O)O returned Shn3 inh set2 -13.7, LMP1 NFkB inh 2.9, TROY NFkB inh -8.0, TWEAK-Fn14 inh 6.8 and Peg3 prom inh 10.1.
For COc1ccc(NC(=O)CSc2nc(=O)n(CCN(C)C)c3c2CCCC3)cc1OC the results were Shn3 inh set2 4.5, LMP1 NFkB inh 3.8, TROY NFkB inh -4.1, TRPM1 prom inh -8.0, TWEAK-Fn14 inh 6.6 and Peg3 prom inh -7.9.
Screening COc1ccc(-c2cc(=O)c3cc(O)ccc3o2)cc1 returned Shn3 inh set2 -66.4, LMP1 NFkB inh -59.4, TROY NFkB inh -86.3, TWEAK-Fn14 inh -31.0 and Peg3 prom inh -365.3.
`O=C(Nc1ccc(-c2nc3ccccc3o2)cc1)c1ccc2c(c1)OCO2` gave Shn3 inh set2 -15.3, LMP1 NFkB inh -28.0, TROY NFkB inh -30.9, TRPM1 prom inh -6.8, TWEAK-Fn14 inh 0.5 and Peg3 prom inh 13.3.
`CC(NC(=O)COC(=O)Cc1cccs1)c1ccc(F)cc1` (stereo not drawn) gave Shn3 inh set2 -20.6, LMP1 NFkB inh -0.4, TROY NFkB inh -10.3, TRPM1 prom inh 10.9, TWEAK-Fn14 inh 10.0 and Peg3 prom inh -18.2.
CCOP(=O)(OCC)C(NC(=O)C(F)(F)F)c1ccccc1 (stereo not drawn) was read as Shn3 inh set2 2.4, LMP1 NFkB inh -1.3, TROY NFkB inh 63.0*, TRPM1 prom inh 5.8, TWEAK-Fn14 inh 8.0 and Peg3 prom inh 4.0.
For CCOC(=O)c1c(C)c2c(=O)[nH]cnc2n1-c1ccccc1 the results were Shn3 inh set2 3.0, LMP1 NFkB inh 26.9, TROY NFkB inh 41.8, TRPM1 prom inh -8.6, TWEAK-Fn14 inh 62.9* and Peg3 prom inh -17.4.
Screening Cc1cccc(C(=O)Nc2ccc(C(=O)/C=C/c3cccnc3)cc2)c1 returned Shn3 inh set2 96.9*, LMP1 NFkB inh 27.1, TROY NFkB inh -75.6, TRPM1 prom inh 26.8, TWEAK-Fn14 inh 0.4 and Peg3 prom inh 109.3*.
CN(CCOc1ccc(Cl)cc1)C(=O)c1cccc(S(=O)(=O)N2CCN(Cc3ccccc3)CC2)c1 was read as Shn3 inh set2 91.5*, LMP1 NFkB inh 18.1, TROY NFkB inh 39.4, TWEAK-Fn14 inh 57.5* and Peg3 prom inh 21.8.
For CC(NC1CCCC1)c1ccccc1 (stereo not drawn) the results were Shn3 inh set2 -3.1, LMP1 NFkB inh -0.6, TROY NFkB inh 76.3*, TRPM1 prom inh -5.4, TWEAK-Fn14 inh 16.0 and Peg3 prom inh 6.2.
`COc1ccc(CN2CCNC(=O)C2CC(=O)N(C)CC2CCOCC2)cc1C` (stereo not drawn) gave Shn3 inh set2 -1.5, LMP1 NFkB inh -1.2, TROY NFkB inh -14.7, TRPM1 prom inh 9.2, TWEAK-Fn14 inh 3.5 and Peg3 prom inh 1.7.
Screening COC(=O)c1scc(C)c1N1C(=O)c2ccccc2C1=O returned Shn3 inh set2 4.6, LMP1 NFkB inh 0.3, TROY NFkB inh -0.8, TRPM1 prom inh -0.8, TWEAK-Fn14 inh -4.1 and Peg3 prom inh 14.6.
Screening C#CCOCCOCCOCCNc1nc(N2CCN(C(=O)CCCCCCCCCCNC(=O)[C@@H](CCC(=O)O)n3cc(CCCCCN)nn3)CC2)nc(N2CCN(C(=O)CCCCCCCCCCNC(=O)[C@H]([C@@H](C)CC)n3cc(CCCCCN)nn3)CC2)n1 returned Shn3 inh set2 3.1, LMP1 NFkB inh 5.5, TROY NFkB inh -8.7, TRPM1 prom inh -7.3, TWEAK-Fn14 inh -62.1 and Peg3 prom inh -40.2.
`O=C(Nc1ccc2c(c1)OCCO2)c1cc2sccc2n1Cc1ccccc1` gave Shn3 inh set2 37.5, LMP1 NFkB inh -5.1, TROY NFkB inh 24.2, TRPM1 prom inh -9.8, TWEAK-Fn14 inh 52.9* and Peg3 prom inh -156.3.
Screening Cc1cc(N2CCCCC2)n2ncc(-c3ccc(Cl)cc3)c2n1 returned Shn3 inh set2 -50.7, LMP1 NFkB inh -60.7, TROY NFkB inh 70.0*, TRPM1 prom inh -55.5, TWEAK-Fn14 inh 74.0* and Peg3 prom inh -316.1.
`N#CCCN(NC1=NS(=O)(=O)c2ccccc21)C(=O)c1ccccc1Br` gave Shn3 inh set2 2.9, LMP1 NFkB inh 7.9, TROY NFkB inh 21.2, TRPM1 prom inh -2.9, TWEAK-Fn14 inh 12.2 and Peg3 prom inh -5.6.
COc1ccc(Nc2nc(-c3ccccc3)nc3ccccc23)cc1 was read as Shn3 inh set2 4.0, LMP1 NFkB inh 4.5, TROY NFkB inh 15.5, TRPM1 prom inh 14.7, TWEAK-Fn14 inh 6.2 and Peg3 prom inh 3.9.
For CCOC(=O)C1=C(CC)Nc2ccccc2N=C1NC(=O)c1oc2ccccc2c1C the results were Shn3 inh set2 57.4, LMP1 NFkB inh -4.5, TROY NFkB inh 24.7, TRPM1 prom inh 23.3, TWEAK-Fn14 inh 24.8 and Peg3 prom inh 64.4*.
For COc1cccc(COC(=O)c2cc(S(=O)(=O)N3CCOCC3)ccc2Cl)c1OC the results were Shn3 inh set2 3.2, LMP1 NFkB inh -5.1, TROY NFkB inh 9.4, TRPM1 prom inh 2.0, TWEAK-Fn14 inh 84.8* and Peg3 prom inh -14.5.
`O=C(OCc1cccc(Cl)c1)c1cc([N+](=O)[O-])ccc1N1CCOCC1` gave Shn3 inh set2 7.2, LMP1 NFkB inh -22.1, TROY NFkB inh 66.8*, TRPM1 prom inh -3.7, TWEAK-Fn14 inh 1.8 and Peg3 prom inh 27.9.

High-throughput results deposited in PubChem BioAssay by several laboratories.
